Experimental data published in PubChem BioAssay (EPA / NIEHS).
Activity calls are given as the source filed them. Rule for the calls: active = hit-call score of the fitted dose curve at least 0.9, where 1 is the maximum; inactive = score below 0.9.

Columns and labels:
[1] = ATG_E_Box_CIS: Attagene CIS-FACTORIAL HepG2 Assay for human Enhancer Box (E-box) (AID 2282936); settings: HepG2 E-box cis-reporter transcription, actives raise or lower the signal
In short: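 Transiently transfected HepG2, endogenous TF-driven reporters, 24 h dosing. Readout: RT-PCR plus capillary electrophoresis of fluorescent reporter fragments. Gain or loss of signal fitted bidirectionally against DMSO baseline.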

[2] = ATG_M_61_CIS: Attagene CIS-FACTORIAL HepG2 Assay for M61 Transcription Factor (Internal Marker) (AID 2282937); settings: HepG2 Attagene CIS-FACTORIAL M61 internal marker reporter; actives raise or lower the signal
In short: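 Multiplexed reporter mRNA assay, HepG2 human hepatoma cells, 24 h treatment. Signal: FAM-labelled, HpaI-digested RT-PCR fragments by CE. Fit: bidirectional, baseline DMSO.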

[3] = ATG_EGR_CIS: Attagene CIS-FACTORIAL HepG2 Assay for human Early Growth Response 1 (EGR1) (AID 2282938); settings: HepG2 Attagene CIS-FACTORIAL EGR reporter mRNA; actives raise or lower the signal
In short: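 Multiplexed cis-reporter system in human hepatoma HepG2 cells, transiently transfected. Cells are dosed for 24 h; reporter transcripts are amplified, fluorescently tagged and sized by capillary electrophoresis, with DMSO as negative control.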

[4] = ATG_Ets_CIS: Attagene CIS-FACTORIAL HepG2 Assay for human Erythroblast Transformation Specific (ETS) (AID 2282941); settings: HepG2 ETS cis-reporter transcription, actives raise or lower the signal
In short: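 Endogenous transcription factor activity read as reporter mRNA via RT-PCR and capillary electrophoresis, with gain or loss fitted bidirectionally against DMSO. Human HepG2 liver cells, transiently transfected CIS reporter constructs, 24 h exposure.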

[5] = target: Hepatocyte nuclear factor 3-beta (Homo sapiens) (UniProt Q9Y261); assay: ATG_FoxA2_CIS: Attagene CIS-FACTORIAL HepG2 Assay for human Forkhead box A2 (FOXA2) (AID 2282942); settings: HepG2 cis-reporter transcription factor activity, 24 h; actives raise or lower the signal
In short: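 Multiplexed cis-element reporter assay in transiently transfected HepG2. Twenty-four hours post-dosing, RNA was reverse-transcribed, amplified, FAM-labelled, HpaI-digested and separated by CE. Activity gain or loss relative to DMSO.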

[6] = ATG_FoxO_CIS: Attagene CIS-FACTORIAL HepG2 Assay for human Forkhead box O (FoxO) (AID 2282943); settings: HepG2 Attagene cis-reporter, FoxO element, mRNA; actives raise or lower the signal
In short: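 HepG2 cells transiently transfected with cis-element-driven reporter units report endogenous FoxO activity. After 24 h chemical exposure, reporter mRNA quantified by RT-PCR, fluorescent labeling, HpaI digestion and capillary electrophoresis; bidirectional fit versus DMSO.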

[7] = ATG_GATA_CIS: Attagene CIS-FACTORIAL HepG2 Assay for human GATA Binding Protein (AID 2282944); settings: HepG2 GATA cis-element reporter, Attagene multiplex mRNA; actives raise or lower the signal
In short: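 DMSO serves as negative control and baseline for bidirectional fitting of reporter mRNA changes. HepG2 cells bearing transiently transfected cis-promoter reporters were exposed 24 h; transcripts detected via RT-PCR and capillary electrophoresis.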

[8] = ATG_GLI_CIS: Attagene CIS-FACTORIAL HepG2 Assay for human Zinc Finger Protein GLI1 (AID 2282945); settings: HepG2, Attagene cis-factorial reporter mRNA, GLI element; actives raise or lower the signal
In short: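 Transiently transfected HepG2 cells report endogenous transcription factor activity via cis-element-driven reporter units. After 24 h compound exposure, reporter mRNA was measured by RT-PCR with capillary electrophoresis; bidirectional fitting against DMSO baseline.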

[9] = target: Bile acid receptor (Homo sapiens) (UniProt Q96RI1); assay: ATG_IR1_CIS: Attagene CIS-FACTORIAL HepG2 Assay for human Nuclear Receptor Subfamily 1 Group H Member 4 (NR1H4), IR1 submotif (AID 2282946); settings: IR1 reporter transcription, actives raise or lower the signal
In short: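 Fluorescence of capillary-separated, HpaI-digested RT-PCR reporter products gave IR1-element mRNA induction in HepG2 cells 24 h after dosing. Endogenous transcription factors drove the cis-regulated reporters; activity was fitted bidirectionally against DMSO.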

[10] = ATG_GRE_CIS: Attagene CIS-FACTORIAL HepG2 Assay for human Glucocorticoid Response Elements (GRE) (AID 2282947); settings: HepG2 GRE cis-reporter, Attagene multiplex mRNA; actives raise or lower the signal
In short: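 Read-out: fluorescent reporter-transcript fragments separated by capillary electrophoresis after RT-PCR. Transiently transfected HepG2 cells carrying cis-element-driven reporter units were dosed for 24 h; gain or loss of signal fitted against DMSO control.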

[11] = ATG_ISRE_CIS: Attagene CIS-FACTORIAL HepG2 Assay for human Interferon Regulatory Factor 1 (IRF1) binding to an Interferon-Stimulated Response Element (ISRE) (AID 2282948); settings: HepG2 ISRE cis-reporter (Attagene), mRNA transcription readout; actives raise or lower the signal
In short: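 Endogenous transcription factor activity read as reporter transcript abundance via RT-PCR and capillary electrophoresis. HepG2 cells transiently transfected, 24 h chemical exposure. Gain or loss fitted against DMSO baseline.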

[12] = ATG_M_32_CIS: Attagene CIS-FACTORIAL HepG2 Assay for M32 Transcription Factor (Internal Marker) (AID 2282949); settings: HepG2 Attagene cis-factorial M32 reporter, mRNA; actives raise or lower the signal;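 note: background control marker of the multiplexed CIS panel rather than a real target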
In short: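 Using DMSO as baseline, bidirectional curve fits were applied to reporter mRNA signals. These came from transiently transfected HepG2 cells exposed for 24 h, with RNA analysed by RT-PCR, FAM primer extension, HpaI digestion and CE.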

[13] = ATG_M_06_CIS: Attagene CIS-FACTORIAL HepG2 Assay for M06 Transcription Factor (Internal Marker) (AID 2282950); settings: HepG2 Attagene CIS-FACTORIAL M06 internal marker reporter; actives raise or lower the signal
In short: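 Fluorescence-labelled RT-PCR products from cis-promoter reporter units, cut with HpaI and resolved by capillary electrophoresis, give the signal. Cells are human HepG2, dosed for 24 h. Serves as background control, fitted relative to DMSO.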

[14] = target: Hypoxia-inducible factor 1-alpha (Homo sapiens) (UniProt Q16665); assay: ATG_HIF1a_CIS: Attagene CIS-FACTORIAL HepG2 Assay for human Hypoxia Inducible Factor 1 (HIF1A) (AID 2282951); settings: HepG2 Attagene cis-factorial HIF1a reporter transcription; actives raise or lower the signal
In short: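 Cis-element reporter constructs were transiently transfected into HepG2 cells, which were treated for 24 h; reporter RNA was reverse-transcribed, amplified, labelled and resolved by capillary electrophoresis.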

[15] = target: Hepatocyte nuclear factor 6 (Homo sapiens) (UniProt Q9UBC0); assay: ATG_HNF6_CIS: Attagene CIS-FACTORIAL HepG2 Assay for human Hepatocyte Nuclear Factor 6 (HNF6) (AID 2282952); settings: HepG2 Attagene cis-factorial HNF6 reporter transcription; actives raise or lower the signal
In short: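 Readout: fluorescent reporter-transcript fragments resolved by capillary electrophoresis after RT-PCR, reflecting endogenous factor activity in transfected HepG2. Exposure 24 h. Gain or loss of signal fitted bidirectionally against DMSO.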

[16] = target: Heat shock factor protein 1 (Homo sapiens) (UniProt Q00613); assay: ATG_HSE_CIS: Attagene CIS-FACTORIAL HepG2 Assay for human Heat Shock Transcription Factor 1 (HSE) (AID 2282953); settings: HepG2 HSE cis-reporter, Attagene RNA transcription; actives raise or lower the signal
In short: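 After a 24 h incubation with test chemical, transfected HepG2 cells were harvested for RNA; reporter transcripts were measured by RT-PCR and capillary electrophoresis. Values reflect gain or loss of signal relative to DMSO.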

[17] = ATG_MRE_CIS: Attagene CIS-FACTORIAL HepG2 Assay for human Metal Responsive Element (MRE) (AID 2282954); settings: HepG2 MRE cis-reporter transcription, Attagene multiplex; actives raise or lower the signal
In short: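 RT-PCR/capillary electrophoresis readout of reporter mRNA, 24 h post-dosing, in HepG2 cells transfected with multiplexed cis-regulated reporter constructs. Gain or loss of signal fitted bidirectionally against DMSO baseline.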

[18] = ATG_ERE_CIS: Attagene CIS-FACTORIAL HepG2 Assay for Estrogen Response Element (ERE) (AID 2282940); settings: HepG2 ERE cis-reporter, Attagene RNA transcript; actives raise or lower the signal
In short: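 HepG2, transient cis-reporter units, 24 h exposure. RNA isolated, oligo(dT) RT, reporter-specific PCR, FAM extension, HpaI cut, CE detection. Gain/loss-of-signal vs DMSO.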

[19] = ATG_PBREM_CIS: Attagene CIS-FACTORIAL HepG2 Assay for human Phenobarbital-responsive Enhancer Module (PBREM) (AID 2282955); settings: HepG2 PBREM cis-reporter, Attagene multiplexed transcription; actives raise or lower the signal
In short: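 Multiplexed cis-reporter readout in human hepatoma HepG2 cells; PBREM-regulated transcript quantified after 24 h exposure by fluorescent RT-PCR fragment analysis. Signal changes up or down fitted relative to DMSO.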

[20] = ATG_M_19_CIS: Attagene CIS-FACTORIAL HepG2 Assay for M19 Transcription Factor (Internal Marker) (AID 2282939); settings: HepG2 Attagene CIS-FACTORIAL M19 internal marker reporter; actives raise or lower the signal
In short: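 Following a 24 h exposure, RNA from transfected HepG2 cells was reverse-transcribed, PCR-amplified with reporter-specific primers, end-labelled with 6-FAM and HpaI-digested before capillary separation. Values represent gain or loss versus DMSO.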

Measured: AC50

Sequence of Hepatocyte nuclear factor 6 (Homo sapiens) (Q9UBC0 whole entry, looked up, the tested form may be a part): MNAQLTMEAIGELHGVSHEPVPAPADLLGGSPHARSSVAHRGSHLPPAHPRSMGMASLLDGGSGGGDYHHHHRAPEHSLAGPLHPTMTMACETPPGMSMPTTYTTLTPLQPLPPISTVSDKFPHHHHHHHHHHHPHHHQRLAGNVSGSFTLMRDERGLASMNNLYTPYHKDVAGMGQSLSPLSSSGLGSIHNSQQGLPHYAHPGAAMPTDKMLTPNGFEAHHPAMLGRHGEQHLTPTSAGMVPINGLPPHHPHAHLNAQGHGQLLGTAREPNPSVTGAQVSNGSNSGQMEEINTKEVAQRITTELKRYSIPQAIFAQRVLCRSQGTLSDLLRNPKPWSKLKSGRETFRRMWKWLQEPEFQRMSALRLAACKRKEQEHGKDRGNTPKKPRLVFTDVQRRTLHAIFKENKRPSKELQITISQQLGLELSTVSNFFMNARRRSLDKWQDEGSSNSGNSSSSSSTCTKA
Sequence of Bile acid receptor (Homo sapiens) (Q96RI1 whole entry, looked up): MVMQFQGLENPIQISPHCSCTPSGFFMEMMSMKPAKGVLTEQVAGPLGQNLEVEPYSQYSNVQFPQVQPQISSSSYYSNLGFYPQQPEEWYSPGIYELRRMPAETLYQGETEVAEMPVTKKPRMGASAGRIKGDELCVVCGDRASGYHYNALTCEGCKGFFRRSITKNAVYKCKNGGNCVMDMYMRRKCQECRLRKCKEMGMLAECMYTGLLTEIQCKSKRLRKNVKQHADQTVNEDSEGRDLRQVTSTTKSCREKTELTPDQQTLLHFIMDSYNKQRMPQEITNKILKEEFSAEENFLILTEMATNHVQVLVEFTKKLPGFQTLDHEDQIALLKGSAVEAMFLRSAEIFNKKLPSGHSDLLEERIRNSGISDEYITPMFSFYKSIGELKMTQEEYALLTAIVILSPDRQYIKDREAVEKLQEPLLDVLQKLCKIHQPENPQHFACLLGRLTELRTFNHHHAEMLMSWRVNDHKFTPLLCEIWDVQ
Sequence of Hypoxia-inducible factor 1-alpha (Homo sapiens) (Q16665 whole entry, looked up): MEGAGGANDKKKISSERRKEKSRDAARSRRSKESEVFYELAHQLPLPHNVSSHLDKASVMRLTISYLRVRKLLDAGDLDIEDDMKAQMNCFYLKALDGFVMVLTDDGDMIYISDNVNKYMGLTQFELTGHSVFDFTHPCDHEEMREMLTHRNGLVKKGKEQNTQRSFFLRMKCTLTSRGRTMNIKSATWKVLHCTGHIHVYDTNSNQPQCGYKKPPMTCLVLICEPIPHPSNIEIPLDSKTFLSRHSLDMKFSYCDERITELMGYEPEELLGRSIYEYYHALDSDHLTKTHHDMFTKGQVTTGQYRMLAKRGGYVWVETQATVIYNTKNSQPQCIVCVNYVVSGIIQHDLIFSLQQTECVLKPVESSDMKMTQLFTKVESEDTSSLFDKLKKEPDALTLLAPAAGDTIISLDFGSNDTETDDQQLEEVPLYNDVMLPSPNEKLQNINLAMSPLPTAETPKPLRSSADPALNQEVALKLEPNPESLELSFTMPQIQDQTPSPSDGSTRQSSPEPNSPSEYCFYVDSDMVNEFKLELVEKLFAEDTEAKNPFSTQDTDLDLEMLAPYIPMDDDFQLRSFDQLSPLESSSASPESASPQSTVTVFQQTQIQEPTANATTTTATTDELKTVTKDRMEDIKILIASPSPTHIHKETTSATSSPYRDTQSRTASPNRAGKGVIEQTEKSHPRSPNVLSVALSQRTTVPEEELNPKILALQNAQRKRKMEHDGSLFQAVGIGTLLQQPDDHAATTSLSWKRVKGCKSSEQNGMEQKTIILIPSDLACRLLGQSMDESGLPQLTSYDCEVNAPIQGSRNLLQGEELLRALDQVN
Sequence of Hepatocyte nuclear factor 3-beta (Homo sapiens) (Q9Y261 whole entry, looked up): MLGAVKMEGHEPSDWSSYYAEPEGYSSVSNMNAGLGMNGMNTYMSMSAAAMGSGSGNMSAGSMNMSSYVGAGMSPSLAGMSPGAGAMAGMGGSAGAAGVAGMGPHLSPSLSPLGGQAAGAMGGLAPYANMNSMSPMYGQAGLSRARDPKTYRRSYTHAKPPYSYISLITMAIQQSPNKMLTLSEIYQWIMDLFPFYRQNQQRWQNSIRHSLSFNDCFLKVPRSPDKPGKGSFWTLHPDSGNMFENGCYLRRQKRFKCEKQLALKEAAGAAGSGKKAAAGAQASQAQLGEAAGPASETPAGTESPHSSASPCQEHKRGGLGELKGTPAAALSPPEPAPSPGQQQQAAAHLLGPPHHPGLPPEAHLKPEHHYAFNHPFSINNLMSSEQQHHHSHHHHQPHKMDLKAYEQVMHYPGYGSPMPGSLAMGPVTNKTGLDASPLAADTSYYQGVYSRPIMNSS
Sequence of Heat shock factor protein 1 (Homo sapiens) (Q00613 whole entry, looked up): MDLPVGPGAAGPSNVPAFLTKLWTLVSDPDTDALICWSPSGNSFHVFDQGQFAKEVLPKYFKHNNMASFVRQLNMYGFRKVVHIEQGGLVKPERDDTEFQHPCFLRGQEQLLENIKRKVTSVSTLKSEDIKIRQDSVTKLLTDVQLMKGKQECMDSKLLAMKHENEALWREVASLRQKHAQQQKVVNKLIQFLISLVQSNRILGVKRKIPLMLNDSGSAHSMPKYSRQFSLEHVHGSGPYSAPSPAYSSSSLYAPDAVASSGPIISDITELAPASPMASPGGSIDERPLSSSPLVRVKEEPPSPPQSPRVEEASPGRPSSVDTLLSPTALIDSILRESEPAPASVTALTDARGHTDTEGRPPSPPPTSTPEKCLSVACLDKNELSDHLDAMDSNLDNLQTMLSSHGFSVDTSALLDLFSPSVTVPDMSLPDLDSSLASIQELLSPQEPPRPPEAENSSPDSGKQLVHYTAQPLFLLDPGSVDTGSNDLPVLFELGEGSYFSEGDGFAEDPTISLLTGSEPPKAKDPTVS

CCCCCCC(C)Nc1ccc(Nc2ccccc2)cc1 (configuration not stated)
inactive: [1] | [2] | [3] | [4] | [5] | [6] | [7] | [8] | [9] | [10] | [11] | [12] | [13] | [14] | [15]
active: [16] 60.8 µM | [17] 48.9 µM

Brc1ccc(Br)c(Br)c1
inactive: [1] | [2] | [3] | [18] | [4] | [5] | [6] | [7] | [8] | [11] | [12] | [13] | [14] | [15] | [16] | [17]

CC(C)NCC(O)COc1ccc(CC(N)=O)cc1 (configuration not stated)
inactive: [1] | [2] | [3] | [18] | [4] | [5] | [6] | [7] | [8] | [11] | [13] | [15] | [16] | [17]

CCc1cc(C(C)(C)C)c(O)c(C(C)(C)C)c1
active: [1] 24.4 µM
inactive: [2] | [3] | [4] | [5] | [6] | [7] | [8] | [9] | [10] | [11] | [13] | [14] | [15] | [16] | [17]

O=c1c(O)c(-c2ccc(O)cc2)oc2cc(O)cc(O)c12
inactive: [1] | [2] | [3] | [4] | [5] | [6] | [7] | [8] | [9] | [11] | [12] | [13] | [15] | [16] | [17] | [19]

COc1ccccc1N=Nc1c(S(=O)(=O)O)cc2cc(S(=O)(=O)O)cc(NC(C)=O)c2c1O
inactive: [1] | [2] | [3] | [4] | [5] | [6] | [7] | [8] | [10] | [11] | [12] | [13] | [14] | [15] | [16] | [17] | [19]

ClC(c1ccccc1)(c1ccccc1)c1ccccc1
inactive: [1] | [2] | [3] | [20] | [4] | [5] | [7] | [9] | [10] | [11] | [13] | [14] | [15] | [16] | [17] | [19]
